The text below walks through data of article PMC4336329 (PLoS ONE, 2015).

Out of some 310,000 compounds screened, about 14,000 (4.5%) showed an effect of 50% or more. The effect is printed as a negative number. This is one part of a sample in which strong results are shown more often than they occur.
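Further: peak tail current of the secondary pulse compared with the same well before compound.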

The target in the assay is human ether-à-go-go-related gene (hERG) potassium channel (human, UniProt Q12809). Kind of assay: primary screen, population patch clamp on CHO cells stably expressing hERG; higher = less effect of the substance.
Chain of human ether-à-go-go-related gene (hERG) potassium channel (Q12809 whole entry, looked up): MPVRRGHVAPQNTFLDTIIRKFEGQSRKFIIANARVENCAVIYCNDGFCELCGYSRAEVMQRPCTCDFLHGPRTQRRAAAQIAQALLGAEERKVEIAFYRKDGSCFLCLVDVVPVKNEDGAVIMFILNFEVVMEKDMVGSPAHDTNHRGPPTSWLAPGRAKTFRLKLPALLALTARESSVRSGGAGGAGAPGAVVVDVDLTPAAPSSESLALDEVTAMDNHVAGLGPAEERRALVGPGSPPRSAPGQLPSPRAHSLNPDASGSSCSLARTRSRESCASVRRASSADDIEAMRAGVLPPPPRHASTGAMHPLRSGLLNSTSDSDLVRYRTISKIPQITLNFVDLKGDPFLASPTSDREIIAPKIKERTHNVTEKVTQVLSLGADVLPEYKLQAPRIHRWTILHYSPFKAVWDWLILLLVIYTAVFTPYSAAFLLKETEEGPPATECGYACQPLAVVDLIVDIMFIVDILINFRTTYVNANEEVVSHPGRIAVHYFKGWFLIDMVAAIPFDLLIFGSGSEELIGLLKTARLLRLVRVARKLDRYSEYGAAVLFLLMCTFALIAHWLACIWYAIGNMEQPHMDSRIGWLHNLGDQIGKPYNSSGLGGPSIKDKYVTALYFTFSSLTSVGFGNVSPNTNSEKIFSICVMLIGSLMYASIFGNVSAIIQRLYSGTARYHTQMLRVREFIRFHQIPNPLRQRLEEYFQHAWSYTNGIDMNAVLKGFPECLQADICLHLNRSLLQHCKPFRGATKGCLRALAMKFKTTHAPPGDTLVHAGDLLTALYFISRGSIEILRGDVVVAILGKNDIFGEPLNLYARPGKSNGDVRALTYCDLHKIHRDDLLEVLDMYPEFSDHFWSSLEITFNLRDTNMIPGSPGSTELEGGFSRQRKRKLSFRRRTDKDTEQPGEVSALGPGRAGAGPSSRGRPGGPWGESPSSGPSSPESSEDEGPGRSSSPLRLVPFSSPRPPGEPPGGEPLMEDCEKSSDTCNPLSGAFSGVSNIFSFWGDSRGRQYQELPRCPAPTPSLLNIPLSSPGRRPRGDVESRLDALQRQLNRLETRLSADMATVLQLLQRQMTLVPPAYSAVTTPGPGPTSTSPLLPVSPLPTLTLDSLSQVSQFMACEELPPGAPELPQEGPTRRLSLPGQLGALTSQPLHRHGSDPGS
For `Cc1cc(N(C)C)nc(Nc2ccccc2)n1`, the “hERG current change (%, negative = inhibition) at 10uM” value is given as -56.8%. Regarding `Cl.c1ccc2c3c([nH]c2c1)C1(CCCCC1)NCC3`, the “hERG current change (%, negative = inhibition) at 10uM” value was 2.11%. With `CC(C)CC(=O)N1CCC(N2CCN(c3ccccc3)CC2)CC1`, the “hERG current change (%, negative = inhibition) at 10uM” value was -12%. As for `O=c1[nH]c(CN2CCN(CCO)CC2)nc2ccccc12`, the “hERG current change (%, negative = inhibition) at 10uM” value is on record as 21.5%. As for `CO/N=C/NC(=O)NOCc1ccc(Cl)cc1Cl`, the “hERG current change (%, negative = inhibition) at 10uM” value is given as -11.5%.

In the case of `CC1CN=C(Nc2ccccc2)S1` (stereo not shown), the “hERG current change (%, negative = inhibition) at 10uM” value was 7.23%. Regarding `COc1ccc(N2CC(C(=O)NCCC3=CCCCC3)CC2=O)c(OC)c1` (stereo not shown), the “hERG current change (%, negative = inhibition) at 10uM” value is listed as -4.67%. `CN1CCN(c2nc(-c3ccc(C(C)(C)C)cc3)nc3ccccc23)CC1.Cl`: the “hERG current change (%, negative = inhibition) at 10uM” value turned out to be -2.05%. With `OCCCNC(=S)Nc1ccc(Oc2ccccc2)cc1`, the “hERG current change (%, negative = inhibition) at 10uM” value is on record as 1.06%. For `O=C(O)COc1ccc(Cl)cc1Cl`, the “hERG current change (%, negative = inhibition) at 10uM” value is 7.53%. Take `CCN(CC)C(=O)C1CCCN(Cc2ccc3c(c2)OCO3)C1` (stereo not shown): the “hERG current change (%, negative = inhibition) at 10uM” value is listed as 10%. For `CN(Cc1ccc(OCC(O)CN(C)Cc2ccccc2)cc1)Cc1nccn1C` (stereo not shown), the “hERG current change (%, negative = inhibition) at 10uM” value is listed as -4.14%.

Take `CCOC(=O)c1c(NC(=O)c2cccc(N3C(=O)CCC3=O)c2)sc2c1CCN(CC)C2.Cl`: the “hERG current change (%, negative = inhibition) at 10uM” value is reported as -31.5%. In the case of `Cc1c(C(=O)O)oc2c1C(O)CCC2` (stereo not shown), the “hERG current change (%, negative = inhibition) at 10uM” value is on record as 0.768%. For the compound `O=C(O)c1ccc(NS(=O)(=O)c2ccc(Cl)cc2)cc1`, the “hERG current change (%, negative = inhibition) at 10uM” value was 0.513%.

In the case of `O=S1(=O)N=C(N2CCc3ccccc3C2)c2ccccc21`, the “hERG current change (%, negative = inhibition) at 10uM” value was -39%. For `COc1cc(/C=C2\C(=N)N3N=C(S(C)(=O)=O)SC3=NC2=O)ccc1OS(=O)(=O)c1ccc(C)cc1`, the “hERG current change (%, negative = inhibition) at 10uM” value is 6.9%. As for `COc1cccc(CNC(=O)CCC2CCCN(C(=O)c3cccc(Cl)c3)C2)c1` (stereo not shown), the “hERG current change (%, negative = inhibition) at 10uM” value is -20.9%. Turning to `O=C1CC(=C(c2ccccc2)c2ccccc2)C(=O)N1CCCCN1CCN(c2ccccc2)CC1`, the “hERG current change (%, negative = inhibition) at 10uM” value is reported as -63.3%. On to `O=C1CN(C(=O)N[C@@H](Cc2ccccc2)C(=O)N[C@@H](Cc2ccccc2)C(=O)O)c2ccccc2N1`, for which the “hERG current change (%, negative = inhibition) at 10uM” value is 3.79%. To `CCOC(=O)COc1ccc(S(=O)(=O)N2CCN(c3ccc(OC)cc3)CC2)cc1` belongs 0.759%; to `CCCOc1ccccc1-c1nc2n[nH]nc2c(=O)[nH]1`, -56.3%; to `CCOC(=O)C1(Cc2cccc(OC)c2)CCN(Cc2cccn2-c2ccccn2)CC1`, -74.8%.

`COc1ccc(NC(=O)Cn2nnc(C(=O)NCc3ccc4c(c3)OCO4)c2N)c(OC)c1`: the “hERG current change (%, negative = inhibition) at 10uM” value is reported as 18.1%. The figure for `O=C(Nc1cccc(C(F)(F)F)c1)c1csc(-c2ccncc2)n1` is -68.6%. Take `O=C(CN1CCN(c2ccccc2)CC1)Nc1ccc(OCc2ccccc2)cc1`: the “hERG current change (%, negative = inhibition) at 10uM” value is 2.44%. In the case of `COc1cccc2cc(C(=O)C3=C(O)C(=O)N(c4cc(C)on4)C3c3cccs3)oc12` (stereo not shown), the “hERG current change (%, negative = inhibition) at 10uM” value is on record as 22.9%.

As for `O=C(Nc1ccccc1)N1CCN(Cc2ccc3c(c2)OCO3)CC1`, the “hERG current change (%, negative = inhibition) at 10uM” value is listed as -26.1%. For `Cc1ccc(NC(=O)CSc2nnc(-c3ccco3)o2)cc1`, the “hERG current change (%, negative = inhibition) at 10uM” value worked out at 2.91%. To `CCOc1ccc(C(=O)CCC(=O)N(CC)CC(=O)NCc2ccc(Cl)cc2)cc1` belongs -70.3%. The figure for `COC(=O)c1ccc(CN2CCCC(C(=O)Nc3cccc(-n4cccn4)c3)C2)cc1` (stereo not shown) is -27.4%; for `Cc1ccc(C(=O)N/C(N)=N/c2nc3ccccc3o2)cc1` it is -2.82%; for `O=C(CSc1nc2ccccc2c(=O)[nH]1)Nc1ccccc1C(F)(F)F` it is -2.68%. As to `CCOC(=O)C1(Cc2ccccc2)CCCN(Cc2ccccn2)C1` (stereo not shown), the “hERG current change (%, negative = inhibition) at 10uM” value is recorded as -20.7%. Turning to `CC[C@H](C)/C=C(C)/C=C/C1=CC2=CC(=O)[C@]3(C)OC(=O)[C@@H](C(C)=O)[C@@H]3C2=CO1`, the “hERG current change (%, negative = inhibition) at 10uM” value was 4.65%. With `Cc1nn(Cc2nnc(SCC(=O)Nc3ccc(Cl)cc3)n2C)c(C)c1[N+](=O)[O-]`, the “hERG current change (%, negative = inhibition) at 10uM” value came out at -22.9%. As for `Cc1ccc(CN2CCC(c3cc(-c4cccs4)n[nH]3)CC2)cc1`, the “hERG current change (%, negative = inhibition) at 10uM” value is listed as -82.1%.

Turning to `COc1cccc(CN2CCCC(C(=O)c3ccc4c(c3)OCO4)C2)c1OC` (stereo not shown), the “hERG current change (%, negative = inhibition) at 10uM” value is -63.3%. `O=C(O)c1cc2c(cc1NC(=O)c1c(F)cccc1Cl)OCCCO2`: the “hERG current change (%, negative = inhibition) at 10uM” value was 5.08%. Consider `CCCCC(=O)N1CCN(c2nc3ccc(OCC)cc3s2)CC1`, for which the “hERG current change (%, negative = inhibition) at 10uM” value is on record as -35.5%. Turning to `Oc1ccccc1N1CCN(c2ncccn2)CC1`, the “hERG current change (%, negative = inhibition) at 10uM” value was 10.4%. The figure for `CCN1CCN(c2ccc(S(=O)(=O)N3CCCC3)cn2)CC1` is 16.2%. The figure for `CC[N+](C)(C)CCN(Cc1ccc(Cl)cc1)c1ccccn1.[Br-]` is -68.6%; for `COc1ccc(-c2ccc(=O)n(Cc3ccc([N+](=O)[O-])cc3)n2)cc1` it is -75%; for `COc1cccc(CN2CCN(C(=O)c3cc(-c4ccccn4)nc4ccc(Cl)cc34)CC2)c1` it is 17.1%. For the compound `COc1ccc(Cl)cc1NC(=O)C1CCCN(S(C)(=O)=O)C1` (stereo not shown), the “hERG current change (%, negative = inhibition) at 10uM” value is 5.29%.
